Test results taken from PubChem BioAssay (Tox21).
Values joined by “and” are separate entries in the source; they are usually repeats but may differ in a detail not shown here. Equal values may be shown once. Results filed as inconclusive are left out. Where a call stands in place of a potency, no number is given. Where a structure was tested more than once in an assay, its records may differ in their call. Active and inactive are the calls of the source. Unless noted, calls follow the shape of the dose curve; as a rule, active = well fitted curve in the direction sought with a large enough effect in the repeat runs; inconclusive = weak or mixed curves; inactive = no such curve, though single readings can be large; an effect the other way counts as inactive or inconclusive.

Key:
[1] = qHTS assay to identify small molecule agonists of the hypoxia (HIF-1) signaling pathway - cell viability counter screen (AID 1224844; calls by dose curve; also: nearly all actives have a fitted effect of over 50% in size; also: potency is read from the fitted curve at half-maximal effect)
In short: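 Same wells as the HIF-1 reporter screen; ME-180 cells carrying HRE-bla, 17 hr treatment at 37C; CellTiter-Glo luminescence read after 30 min at room temperature.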

[2] = qHTS assay to identify small molecule agonists of H2AX (AID 1224845; active = well fitted activation curve with a large enough effect in the signal ratio in the repeat runs, not every such curve was filed as active; the % refers to the signal ratio)
In short: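 Wild-type CHO-K1 cells, plated overnight, exposed 3hr at 37C to 15 concentrations (0.76% DMSO final). Lysed, then HTRF anti-pH2AX (S139) cryptate and anti-H2AX-d2 antibodies, 24 hr room temperature; 665/620 nm emission read.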

[3] = qHTS assay to identify small molecule agonists of the hypoxia (HIF-1) signaling pathway (AID 1224846; active = well fitted activation curve with a large enough effect in the signal ratio in the repeat runs, not every such curve was filed as active; the % refers to the signal ratio)
In short: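 In ME-180 cells bearing an HRE-bla construct, 17 h treatment with DMSO-dissolved compounds at 37C was followed by CCF4-AM loading to quantify reporter induction.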

[4] = qHTS assay to identify small molecule antagonists of the estrogen related receptor (ERR) signaling pathway from Tox21 library (AID 1224848); also: nearly all actives have a fitted effect of over 50% in size; also: potency is read from the fitted curve at half-maximal effect
In short: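 Quantitative high-throughput format: ERR reporter cells (2,000/well) pre-incubated 6 h, treated 18 h at 37 C with compounds in DMSO alongside positive and negative controls, then read by ONE-Glo luminescence.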

[5] = qHTS assay to identify small molecule agonists of the estrogen related receptor (ERR) signaling pathway from Tox21 library (AID 1224849; calls by dose curve; also: nearly all actives have a fitted effect of over 15% in size); details: ERR reporter cell line, ONE-Glo luciferase, 18 h
In short: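 Reporter cells (ERR, NTP source) treated with Tox21 10K compounds 18 h, 37 C. Readout: ONE-Glo luminescence, 30 min RT.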

[6] = qHTS RealTime-Glo MT Cell Viability Assay in HepG2 cells - 24 hour (AID 1224867); also: nearly all actives have a fitted effect of over 50% in size; also: potency is read from the fitted curve at half-maximal effect
In short: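 Real-time, nonlytic viability: 600 HepG2 cells/well mixed with NanoLuc enzyme plus prosubstrate; 5 h settle, compound (DMSO) added by pintool; luminescence monitored over 40 h at 37 C.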

[7] = qHTS RealTime-Glo MT Cell Viability Assay in HEK293 cells - 32 hour (AID 1224868); also: nearly all actives have a fitted effect of over 50% in size; also: potency is read from the fitted curve at half-maximal effect
In short: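 Cells + reagent dispensed (600 cells/well, HEK293) → 5 h at 37 C/5% CO2 → 23 nL compound in DMSO pinned → 40 h at 37 C → luminescence read at 0, 8, 16, 24, 32, 40 h.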

[8] = qHTS RealTime-Glo MT Cell Viability Assay in HepG2 cells - 40 hour (AID 1224870); also: nearly all actives have a fitted effect of over 50% in size; also: potency is read from the fitted curve at half-maximal effect
In short: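 HepG2 cells (600/well) mixed with RealTime-Glo MT reagent, settled 5 h at 37 C/5% CO2 before compound addition. Nonlytic NanoLuc luminescence from viable-cell prosubstrate reduction read repeatedly during 40 h treatment at 37 C.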

[9] = A CellTox Green Cytotoxicity Assay to monitor cytotoxicity in HEK293 cells - 0 hour (AID 1224869); also: nearly all actives have a fitted effect of over 50% in size
In short: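 Homogeneous no-lysis format: HEK293 cell suspension mixed with CellTox Green reagent, seeded, incubated 5 h at 37 C/5% CO2, then dosed by pintool with compound in DMSO.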

[10] = qHTS assay to identify small molecule agonists of H2AX - cell viability counter screen (AID 1224847; calls by dose curve; also: nearly all actives have a fitted effect of over 30% in size; also: potency is read from the fitted curve at half-maximal effect)
In short: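 After overnight plating of 1000 CHO-K1 cells per well, a 15-concentration compound series was applied for 3 hr at 37C. Luminescence from CellTiter-Glo, read following 30 min at room temperature, reflected cell viability.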

| SMILES | Potency [1] | Potency [2] | outcome [3] | Potency [4] | activity change, positive = activation ([5]; at 42.5 µM (top of the series)) | activity change, positive = activation ([5]; at 92.4 µM (top of the series)) | Potency [6] | Potency [7] | Potency [8] | Potency [9] | Potency [10] | activity change, positive = activation ([5]; at 19 µM (top of the series)) |
| --- | --- | --- | --- | --- | --- | --- | --- | --- | --- | --- | --- | --- |
| COc1cc([C@H]2Oc3cc([C@H]4Oc5cc(O)cc(O)c5C(=O)[C@@H]4O)ccc3O[C@@H]2CO)ccc1O | inactive | inactive | inactive | inactive | 4.78% (inactive) | -26.2% (inactive) | inactive | inactive | inactive | – | – | – |
| FC(F)(F)C(Cl)Br (stereo not drawn) | inactive | inactive | inactive | inactive | 6.22% (inactive) | 3.79% (inactive) | inactive | inactive | inactive | inactive | – | – |
| Cc1ccc2c(c1)C(=O)OC2=O | inactive | inactive | inactive | – | – | – | inactive | inactive | inactive | inactive | inactive | – |
| CN(C)CCCN1c2ccccc2Sc2ccc(Cl)cc21 | 49 µM (active) | – | – | 54.5 µM (active) | -35.5% (inactive) | -80.4% (inactive) | 43.6 µM (active) and 23.9 µM (active) | 24.5 µM (active) and 23.9 µM (active) | 30.9 µM (active) and 23.9 µM (active) | inactive | – | – |
| CN(C)/N=N/c1nc[nH]c1C(N)=O | inactive | inactive | – | 69.6 µM (active) | -23.2% (inactive) | -35.6% (inactive) | inactive | inactive | – | inactive | – | – |
| CC/C=C\C/C=C\C/C=C\CCCCCCCC(=O)O | inactive | inactive | inactive | – | – | – | inactive | inactive | inactive | – | – | – |
| Cc1ccc(/C(=C\CN2CCCC2)c2ccccn2)cc1 | inactive | inactive | – | – | – | – | inactive | inactive | inactive | inactive | inactive | – |
| C=C[C@H]1CN2CC[C@H]1C[C@@H]2[C@@H](O)c1ccnc2ccc(OC)cc12 | inactive | inactive | – | – | – | – | inactive | 48.2 µM (active) | inactive | inactive | inactive | – |
| C=C[Si](OCCOC)(OCCOC)OCCOC | inactive | inactive | inactive | – | – | – | inactive | inactive | inactive | – | – | – |
| NCCS(=O)(=O)O | inactive | inactive | – | – | – | – | inactive | inactive | inactive | – | inactive | – |
| CC(C)[N+](C)(CCOC(=O)C1c2ccccc2Oc2ccccc21)C(C)C | inactive | inactive | – | – | – | – | inactive | inactive | inactive | inactive | – | – |
| CCC(Cc1c(I)cc(I)c(N)c1I)C(=O)O (stereo not drawn) | 42.3 µM (active) and 15.1 µM (active) | inactive | inactive | – | – | – | inactive | inactive | inactive | – | – | – |
| Nc1ccc(O)c(N)c1 | inactive | – | inactive | inactive | – | -9.18% (inactive) and -12% (inactive) | inactive | inactive | – | – | – | – |
| CCCCCCCC/C=C\CCCCCCCC(=O)O | inactive | inactive | – | – | – | – | inactive | inactive | – | – | inactive | – |
| C[C@]12CC[C@@H]3c4ccc(O)cc4CC[C@H]3[C@@H]1CC[C@@H]2O | inactive | inactive | – | 27.3 µM (active) and 34.4 µM (active) | – | -53.8% (inactive) and -42.2% (inactive) | inactive | 17.3 µM (active) and 21.9 µM (active) | – | inactive | inactive | – |
| CNC[C@H](O)c1ccc(O)c(O)c1 | inactive | – | – | inactive | – | -7.74% (inactive) | inactive | inactive | inactive | inactive | inactive | 16.5% (inactive) |
| O=C(CCCN1CCC(O)(c2ccc(Cl)cc2)CC1)c1ccc(F)cc1 | inactive | inactive | – | – | – | – | 49 µM (active) and inactive | 17.4 µM (active) and 8.49 µM (active) | – | – | inactive | – |
| CC1(C)OC(=O)NC1=O | inactive | inactive | – | inactive | 3.88% (inactive) | 4.19% (inactive) | inactive | inactive | inactive | – | inactive | – |
| CC(C)(Oc1ccc(Cl)cc1)C(=O)O | inactive | inactive | – | – | – | – | inactive | inactive | inactive | inactive | – | – |
| O=Cc1ccccc1C=O | inactive | inactive | inactive | – | – | – | inactive | inactive | 38.9 µM (active) and inactive | – | – | – |
| CC(C)(C)c1cccc(C(C)(C)C)c1O | 53.7 µM (active) and inactive | inactive | inactive | – | – | – | inactive | 24 µM (active) and inactive | inactive | – | – | – |

| SMILES | Potency [1] | Potency [2] | outcome [3] | Potency [4] | activity change, positive = activation ([5]; at 42.5 µM (top of the series)) | activity change, positive = activation ([5]; at 92.4 µM (top of the series)) | Potency [6] | Potency [7] | Potency [8] | Potency [9] | Potency [10] | activity change, positive = activation ([5]; at 19 µM (top of the series)) |
| --- | --- | --- | --- | --- | --- | --- | --- | --- | --- | --- | --- | --- |
| c1ccc2cc3ccccc3cc2c1 | inactive | – | inactive | inactive | – | 6.4% (inactive) and 19.8% (active) | inactive | inactive | – | – | inactive | – |
| Cc1cccc(Nc2ccccc2C(=O)O)c1C | inactive | inactive | – | – | – | – | inactive | inactive | inactive | – | inactive | – |
| C1CN(SSN2CCOCC2)CCO1 | 54.4 µM (active) | – | inactive | 60.5 µM (active) and 61.1 µM (active) | – | -55.6% (inactive) and -54.1% (inactive) | inactive | inactive | inactive | inactive | inactive | – |
| NC[C@H](O)c1ccc(O)c(O)c1 | inactive | – | – | – | – | – | inactive | inactive | inactive | inactive | – | – |
| CCc1cccc2c3c([nH]c12)C(CC)(CC(=O)O)OCC3 (stereo not drawn) | inactive | inactive | – | – | – | – | inactive | inactive | inactive | inactive | – | – |
| CC[C@]12CCCN3CCc4c(n(c5ccccc45)[C@@](O)(C(=O)OC)C1)[C@@H]32 | inactive | inactive | – | inactive | 7.75% (inactive) | -6.91% (inactive) | inactive | inactive | – | inactive | inactive | – |
| Nc1cc(Cl)c(N)c(Cl)c1 | inactive | – | inactive | – | – | – | inactive | inactive | inactive | inactive | – | – |
| Oc1ccc(C(c2ccc(O)cc2)C(Cl)(Cl)Cl)cc1 | inactive | inactive | inactive | – | – | – | inactive | – | inactive | inactive | – | – |
| CC(=O)O[C@]1(C(C)=O)CC[C@H]2[C@@H]3C=C(C)C4=CC(=O)CC[C@]4(C)[C@H]3CC[C@@]21C | inactive | inactive | – | 21.7 µM (active) and 26.6 µM (active) | -37.5% (inactive) | -63.2% (inactive) | inactive | 17.4 µM (active) | inactive | inactive | inactive | – |
| CC1(C)NC(=O)N(c2ccc([N+](=O)[O-])c(C(F)(F)F)c2)C1=O | inactive | inactive | – | 17.2 µM (active) and 11.9 µM (active) | -39.2% (inactive) | -43.1% (inactive) | inactive | 24.5 µM (active) | inactive | – | 28.4 µM (active) and inactive | – |
| C=C[C@H]1CN2CC[C@H]1C[C@H]2[C@H](O)c1ccnc2ccc(OC)cc12 | inactive | inactive | – | – | – | – | inactive | inactive | – | inactive | inactive | – |
| C/C=C/C(=O)N(CC)c1ccccc1C | inactive | inactive | – | inactive | 9.15% (inactive) | -2.58% (inactive) | inactive | inactive | inactive | – | – | – |
| COc1ccc(-c2coc3cc(O)cc(O)c3c2=O)cc1 | inactive | inactive | – | – | – | – | inactive | 44 µM (active) and 49 µM (active) | inactive | inactive | 36 µM (active) | – |
| C[N+](C)(C)CCO | inactive | inactive | – | – | – | – | inactive | inactive | inactive | – | – | – |
| C[C@]12CC[C@@H]3c4ccc(O)cc4CC[C@H]3[C@@H]1CC[C@H]2O | inactive | inactive | – | 15.6 µM (active) and 27.3 µM (active) | – | -38.5% (inactive) and -39.7% (inactive) | inactive | 5.59 µM (active) and 13.8 µM (active) | – | inactive | – | – |
| CN(Cc1cnc2nc(N)nc(N)c2n1)c1ccc(C(=O)N[C@@H](CCC(=O)O)C(=O)O)cc1 | inactive | – | – | – | – | – | inactive | 110 nM (active) and 67.4 nM (active) | – | – | – | – |
| c1ccc2c(c1)ccc1cc3c(ccc4ccccc43)cc12 | inactive | – | inactive | – | – | – | inactive | inactive | inactive | – | inactive | – |
| Nc1ccc(N)c(Cl)c1 | inactive | – | inactive | 68.5 µM (active) and 54.5 µM (active) | – | -59.7% (inactive) and -39% (inactive) | inactive | inactive | inactive | – | – | – |
| O=C(O)COCCN1CCN(C(c2ccccc2)c2ccc(Cl)cc2)CC1 (stereo not drawn) | inactive | – | – | – | – | – | inactive | inactive | inactive | – | – | – |
| Nc1ccc2c(O)cc(S(=O)(=O)O)cc2c1 | – | – | inactive | 24.4 µM (active) and 13.7 µM (active) | – | -54% (inactive) and -40.6% (inactive) | inactive | 6.17 µM (active) | inactive | inactive | inactive | – |
| CC/C(=C(/CC)c1ccc(O)cc1)c1ccc(O)cc1 | inactive | inactive | – | – | – | – | inactive | 10.9 µM (active) and 27.5 µM (active) | inactive | inactive | 112 µM (active) and inactive | – |
